For 14 compounds, Potency and viability results are on record in PubChem BioAssay (NCATS).

Inconclusive results are not listed. A number with no mark means an inactive call. Calls of active or inactive are those of the source. The call rests on the fitted dose curve; in most records, active means well fitted curve in the direction sought with a large enough effect; inconclusive means small, poorly fitted or top-dose-only effect, or another doubt; inactive means no such curve, though single readings can be large; an effect the other way counts as inactive or inconclusive.

Experiment [1] can be described thus: Quantitative High-Throughput drug screen in 47 multiple myeloma cell lines against the NCATS MIPE library collection: MM1R_ATCC cell viability assay (AID 1918981). Further: nearly all actives have a fitted effect of over 35% in size. Further: potency means the concentration at half of the fitted maximal effect. As to conditions: MM1R multiple myeloma cells, CellTiter-Glo viability, 48 h; series mostly up to 45.8 µM. Put shortly: (§1)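 MIPE 4.0 approved/investigational drugs; 500 cells/well; 48 h 37 °C humidified 5% CO2; CTG luminescence readout; DMSO = 100%, media = 0% viability.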

A short description of experiment [2]: Quantitative High-Throughput drug screen in 47 multiple myeloma cell lines against the NCATS MIPE library collection: LP1_DSMZ cell viability assay (AID 1918982). Further: nearly all actives have a fitted effect of over 35% in size. Further: potency means the concentration at half of the fitted maximal effect. Particulars: LP1 myeloma viability, CellTiter-Glo ATP luminescence, 48 h; series mostly up to 45.8 µM. Put shortly:
as §1

The nature of experiment [3]: Quantitative High-Throughput drug screen in 47 multiple myeloma cell lines against the NCATS MIPE library collection: KMS28PE_JCRB cell viability assay (AID 1918983). Further: nearly all actives have a fitted effect of over 35% in size. Further: potency means the concentration at half of the fitted maximal effect. As to conditions: KMS28PE multiple myeloma viability, CellTiter-Glo ATP, 48 h; series mostly up to 45.8 µM. Put shortly:
as §1
On the technique in general: Cellular ATP, detected with luciferase, serves as a proxy for viable cell number.

Experiment [4] can be described thus: Quantitative High-Throughput drug screen in 47 multiple myeloma cell lines against the NCATS MIPE library collection: KMS34_JCRB cell viability assay (AID 1918985). Further: nearly all actives have a fitted effect of over 40% in size. Further: potency means the concentration at half of the fitted maximal effect. Particulars: KMS34 myeloma viability, CellTiter-Glo ATP luminescence, 48 h; series mostly up to 45.8 µM. Put shortly:
as §1

Experiment [5] can be described thus: Quantitative High-Throughput drug screen in 47 multiple myeloma cell lines against the NCATS MIPE library collection: OCIMY5_PLB cell viability assay (AID 1918988). Further: nearly all actives have a fitted effect of over 65% in size. Further: potency means the concentration at half of the fitted maximal effect. As to conditions: OCI-MY5 myeloma viability, ATP luminescence, 48 h; series mostly up to 45.8 µM. In a few lines: as §1
A short description of experiment [6]: Quantitative High-Throughput drug screen in 47 multiple myeloma cell lines against the NCATS MIPE library collection: SKMM1_PLB cell viability assay (AID 1919863). Further: nearly all actives have a fitted effect of over 35% in size. Further: potency means the concentration at half of the fitted maximal effect. As to conditions: SKMM1 myeloma viability, CellTiter-Glo ATP, 48 h; viability: hits give low values. In a few lines:
as §1

Experiment [7] in a line: Quantitative High-Throughput drug screen in 47 multiple myeloma cell lines against the NCATS MIPE library collection: XG6_PLB cell viability assay (AID 1919865). Further: nearly all actives have a fitted effect of over 40% in size. Further: potency means the concentration at half of the fitted maximal effect. As to conditions: XG6 myeloma viability, CellTiter-Glo ATP luminescence, 48 h; series mostly up to 45.8 µM. In a few lines:
as §1

Experiment [8] can be described thus: Quantitative High-Throughput drug screen in 47 multiple myeloma cell lines against the NCATS MIPE library collection: XG1_PLB cell viability assay (AID 1919866). Further: nearly all actives have a fitted effect of over 35% in size. Further: potency means the concentration at half of the fitted maximal effect. Particulars: CellTiter-Glo ATP, 48 h; series mostly up to 45.8 µM. In a few lines: as §1
A short description of experiment [9]: Quantitative High-Throughput drug screen in 47 multiple myeloma cell lines against the NCATS MIPE library collection: NCIH929_DSMZ cell viability assay (AID 1918978). Further: nearly all actives have a fitted effect of over 35% in size. Further: potency means the concentration at half of the fitted maximal effect. As to conditions: NCI-H929 myeloma viability, CellTiter-Glo ATP, 48 h; series mostly up to 45.8 µM. Put shortly:
as §1

A short description of experiment [10]: Quantitative High-Throughput drug screen in 47 multiple myeloma cell lines against the NCATS MIPE library collection: OCIMY7_PLB cell viability assay (AID 1918987). Further: nearly all actives have a fitted effect of over 65% in size. Further: potency means the concentration at half of the fitted maximal effect. As to conditions: OCI-MY7 myeloma viability, CellTiter-Glo ATP, 48 h; viability (% of DMSO): at 45.8 µM (top of the series). Put shortly:
as §1

Experiment [11] in a line: Quantitative High-Throughput drug screen in 47 multiple myeloma cell lines against the NCATS MIPE library collection: MM1S_ATCC cell viability assay (AID 1918980). Further: nearly all actives have a fitted effect of over 45% in size. Further: potency means the concentration at half of the fitted maximal effect. Particulars: MM1S myeloma viability, CellTiter-Glo ATP luminescence, 48 h; series mostly up to 45.8 µM. In a few lines: as §1
A short description of experiment [12]: Quantitative High-Throughput drug screen in 47 multiple myeloma cell lines against the NCATS MIPE library collection: OCIMY1_PLB cell viability assay (AID 1918979). Further: nearly all actives have a fitted effect of over 35% in size. Further: potency means the concentration at half of the fitted maximal effect.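 On viability: 100% = DMSO-only wells and 0% = cell-free media-only wells.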 Particulars: OCI-MY1 myeloma viability, CellTiter-Glo ATP, 48 h; series mostly up to 45.8 µM. In a few lines:
as §1

A short description of experiment [13]: Quantitative High-Throughput drug screen in 47 multiple myeloma cell lines against the NCATS MIPE library collection: MOLP8_DSMZ cell viability assay (AID 1918977).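 Further: 100% = DMSO-only wells and 0% = media-only wells without cells; nearly all actives have a fitted effect of over 45% in size.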 As to conditions: MOLP8 myeloma viability, CellTiter-Glo ATP luminescence, 48 h; series mostly up to 45.8 µM. In a few lines: as §1
The nature of experiment [14]: Quantitative High-Throughput drug screen in 47 multiple myeloma cell lines against the NCATS MIPE library collection: OPM1_PLB cell viability assay (AID 1918989). Further: nearly all actives have a fitted effect of over 40% in size. Further: potency means the concentration at half of the fitted maximal effect. As to conditions: CellTiter-Glo, 48 h; series mostly up to 45.8 µM. Put shortly: as §1
The nature of experiment [15]: Quantitative High-Throughput drug screen in 47 multiple myeloma cell lines against the NCATS MIPE library collection: U266_ATCC cell viability assay (AID 1919864). Further: nearly all actives have a fitted effect of over 35% in size. Further: potency means the concentration at half of the fitted maximal effect. Particulars: U266 myeloma viability, CellTiter-Glo ATP luminescence, 48 h; series mostly up to 45.8 µM. In a few lines: as §1

In the case of `Cc1cnc(-c2cc(N3CCN(C(=O)CCS(C)(=O)=O)CC3)ncc2Cl)c(C)c1`, the Potency in experiment [1] was 18.7 µM (active); in [5], 2.96 µM (active); in [7], 14.8 µM (active); in experiment [8] it was 16.6 µM (active). Also, the Potency entry in experiment [2], in [3] and in experiment [4] was “inactive” throughout. Further, in experiment [6], the viability is 114%.

`COc1ccc(Cn2ccc3ccc(C(=O)NO)cc32)cc1`: the Potency in [9] was 18.7 µM (active); in experiment [2], 16.6 µM (active); in experiment [10], 9.35 µM (active); in experiment [7], 14.8 µM (active). The Potency result in experiment [1] and in experiment [3] was “inactive” in each case.

Turning to `CN(CC=CC#CC(C)(C)C)Cc1cccc2ccccc12`, the Potency entry in experiment [9], in experiment [11], in experiment [3] and in experiment [4] was “inactive” each time.

As to `CO[C@H]1C=CO[C@@]2(C)Oc3c(C)c(O)c4c(O)c(c(C=NN5CCN(C)CC5)c(O)c4c3C2=O)NC(=O)C(C)=CC=C[C@H](C)[C@H](O)[C@@H](C)[C@@H](O)[C@@H](C)[C@H](OC(C)=O)[C@H]1C`, the Potency result in experiment [9], in [12], in [10], in experiment [7] and in experiment [8] was “inactive” in each case. The Potency in experiment [1] was 0.533 µM (active); in experiment [4], 2.12 µM (active); in experiment [5] it was 0.598 µM (active).

As to `CCOC(=O)[C@@H](N)CCC(=O)N[C@@H](CSCc1ccccc1)C(=O)N[C@@H](C(=O)OCC)c1ccccc1`, in experiment [3], the Potency result was “inactive”. In addition, the Potency in experiment [10] is 23.5 µM (active); in [7] it was 11.8 µM (active); in experiment [8], 23.5 µM (active).

Take `Cc1c(-c2cccc3c(CCCOc4cccc5ccccc45)c(C(=O)O)n(Cc4cccnc4)c23)c(COc2ccc(N3CCN([S+](=O)([O-])N(C)C)CC3)cc2)nn1C`: the Potency in experiment [9] is 3.72 µM (active); in [11], 23.5 µM (active); in experiment [6], 23.5 µM (active). Besides, the Potency result in experiment [12] was “inactive”.

With `C#CCN(C)CC1=Cc2ccccc2Oc2ccccc21`, the Potency entry in experiment [13], in experiment [12], in experiment [14], in experiment [7] and in [8] was “inactive” in each case. Further, the Potency in experiment [3] is 18.7 µM (active); in experiment [5], 20.9 µM (active).

Turning to `C[C@H]1O[C@@H](n2cc(F)c(=O)[nH]c2=O)[C@H](O)[C@H]1O`, the Potency result in experiment [9], in [12], in [3] and in experiment [7] was “inactive” in each case. The Potency is 14.8 µM (active) in experiment [1], 11.8 µM (active) in experiment [14] and 8.33 µM (active) in experiment [8].

With `CCNC(=O)Nc1ccc(Oc2ncnc(N)c2C=NOC)cc1Cl`, the Potency result in experiment [9], in [1] and in [14] was “inactive” in each case. In addition, the Potency in [12] is 23.5 µM (active); in experiment [10] it was 2.64 µM (active); in experiment [5], 14.8 µM (active); in [6], 11.8 µM (active); in experiment [7], 4.18 µM (active); in [8], 2.96 µM (active).

As for `CN1c2ccccc2C(=O)N2CCc3c([nH]c4ccccc34)C21` (stereo unspecified), the Potency result in experiment [12], in experiment [1], in experiment [2], in [3] and in experiment [5] was “inactive” in each case. For the same compound, in [6], the viability is 100%. The Potency in [15] was 16.6 µM (active); in experiment [7] it was 14.8 µM (active).

Take `O=C(O)C1=CC(O)C(O)[C@H](O)C1` (stereo partly specified): the Potency result in [12], in [1], in experiment [3], in experiment [4], in experiment [14] and in experiment [15] was “inactive” each time. Further, the Potency entry in experiment [7] and in experiment [8] was “inactive” throughout. Moreover, in experiment [6], the viability was 118%.

In the case of `CC(C)(F)C[C@H](N[C@@H](c1ccc(-c2ccc(S(C)(=O)=O)cc2)cc1)C(F)(F)F)C(=O)NC1(C#N)CC1`, the Potency result in experiment [1], in experiment [2], in experiment [4], in experiment [15], in experiment [7] and in experiment [8] was “inactive” in each case. Also, the Potency in experiment [14] is 5.9 µM (active).

Regarding `CCC[C@@H](NC(=O)[C@@H]1[C@H]2CCC[C@@H]2CN1C(=O)[C@@H](NC(=O)[C@@H](NC(=O)c1cnccn1)C1CCCCC1)C(C)(C)C)C(=O)C(=O)NC1CC1`, in [9], the Potency entry was “inactive”. The Potency in [1] was 18.7 µM (active); in experiment [3], 16.6 µM (active); in experiment [5], 16.6 µM (active); in experiment [8], 14.8 µM (active).

On to `Cc1ccccc1C(C(=O)NC1CCCCC1)N(C(=O)CNc1ccc(C#N)cc1)c1cccc(F)c1` (stereo unspecified), for which the Potency entry in experiment [9], in experiment [12], in experiment [11], in experiment [2], in experiment [3] and in experiment [4] was “inactive” each time. The Potency entry in [10], in experiment [14], in [7] and in experiment [8] was “inactive” throughout.

The term viability denotes a read-out of living cells in per cent, often relative to untreated cells.
